Values joined by “and” are separate entries in the source; they are usually repeats but may differ in a detail not shown here. Equal values may be shown once. Among all 340,000 compounds or so, about 2,100 (0.62%) were called active.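 Rule for the calls: active = first-screen hits whose inhibition reached a set limit at any dose in the follow-up dose series; inconclusive = inhibition above the set first-screen limit but never retested; inactive = the rest.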 A selection follows. Results with a measured potency or affinity are listed apart.
Target: Rac GTPase-activating protein 1 (Homo sapiens) (UniProt Q9H0H5)
Assay: MgcRacGAP GTPase-activating activity inhibitors, confirmation, biochemical, ADP Hunter fluorescence, primary and confirmatory (AID 624330);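 note: fluorescence reports GDP produced by GAP-driven GTP hydrolysis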
Settings: MgcRacGAP-stimulated Rac1 GTP hydrolysis, at 30 µM, hits give high values, GST-tagged Rac1 F28L mutant substrate

Rac GTPase-activating protein 1 (Homo sapiens), sequence (Q9H0H5 whole entry, looked up): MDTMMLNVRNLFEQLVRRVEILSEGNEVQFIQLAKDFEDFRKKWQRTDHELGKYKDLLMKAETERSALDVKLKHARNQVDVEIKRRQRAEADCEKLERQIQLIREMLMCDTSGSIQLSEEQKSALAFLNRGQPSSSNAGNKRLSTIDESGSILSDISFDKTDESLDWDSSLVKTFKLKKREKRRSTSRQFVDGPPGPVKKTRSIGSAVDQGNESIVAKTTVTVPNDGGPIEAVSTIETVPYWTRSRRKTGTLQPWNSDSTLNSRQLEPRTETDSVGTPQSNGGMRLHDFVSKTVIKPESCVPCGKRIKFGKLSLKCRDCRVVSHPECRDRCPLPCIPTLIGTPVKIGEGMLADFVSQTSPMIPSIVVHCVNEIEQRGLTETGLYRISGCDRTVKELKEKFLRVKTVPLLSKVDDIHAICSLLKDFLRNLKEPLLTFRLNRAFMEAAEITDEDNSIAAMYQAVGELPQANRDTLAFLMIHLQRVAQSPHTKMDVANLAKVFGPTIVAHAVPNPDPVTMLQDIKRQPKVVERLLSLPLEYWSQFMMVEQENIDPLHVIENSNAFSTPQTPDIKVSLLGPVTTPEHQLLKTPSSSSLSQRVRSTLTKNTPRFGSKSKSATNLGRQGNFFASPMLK

inhibition, inactive:
COC(c1ccccc1)c1nnc(CCC(=O)NCc2ccc3ncccc3c2)o1 (stereo unspecified) 9.84%
CCCN1CNC(=S)N(c2ccc(C)cc2C)C1 16.6%
CC(C)N(Cc1cc2ccccc2[nH]c1=O)C(=O)C(C)(C)C -1.34%
CCOC(=O)C(Sc1cc(C)nc(N)n1)C(C)=O (stereo unspecified) 0.9%
CCc1c(C)nc(N)nc1Cl -2.74%
COc1cc2c(cc1OC)C(c1ccccc1)=NCC2 3.03%
COc1cc2c(cc1OC)C(C)=NCC2 5.87%
Cc1cc(OCC(=O)OCC(=O)Nc2cc(S(=O)(=O)N3CCOCC3)ccc2Cl)ccc1Cl 2.85%
CCOC(=O)CN1C(=N)N(c2nc(NC(C)C)nc(NC(C)C)n2)CC1=O 7%
CCOC(=O)Cc1csc(NC(=O)CSc2nnnn2-c2ccc(CC)cc2)n1 8.91%
Cc1ccc(NC(=O)CCNC(=O)Nc2ccccc2)cc1S(=O)(=O)N(C)C 2.28%
Cc1ccc(NC(=O)CCNC(=O)c2ccccc2Cl)cc1S(=O)(=O)N(C)C 2.79%
CCN1/C(=N\N)c2cccc3cccc1c23 13.1%
CN1C(=O)N(C)c2cccc3cccc1c23 6.07%
Cc1oc(-c2cccc(F)c2)nc1CN1CCCN(C(=O)c2ccco2)CC1 9.79%
CCCCn1c(N)c(N(Cc2ccccc2OC)C(=O)C(C)Oc2ccc(Cl)cc2)c(=O)[nH]c1=O (stereo unspecified) 3.24%
Cc1ccc(S(=O)(=O)N(C)Cc2ccc(C(=O)NN=C(CC(C)C)CC(C)C)cc2)cc1 7.07%
CCn1cnc2c(Nc3cccc(Cl)c3)nc(C#N)nc21 12.9%
O=C(Cn1c(C(=O)NCCCN2CCOCC2)cc2sccc21)c1ccccc1 29.1%
O=C(NCC1CCCO1)c1ccccc1 (stereo unspecified) -0.11%
O=C(NCc1ccco1)c1ccccc1 4.89%
O=C(NCc1ccco1)c1cc2sccc2n1Cc1ccccc1 12.8%
CN1CCc2c(n(CC(O)CNCc3ccccc3)c3ccccc23)C1=O (stereo unspecified) 8.39%
COc1cc(C(F)(F)F)c(C(=O)N(C)Cc2ccc(Cl)c(Cl)c2)cn1 5.07%
O=C(CN1C(=O)c2ccccc2S1(=O)=O)Nc1ccc(S(=O)(=O)N2CCCC2)cc1 -4.76%
O=S(=O)(c1ccc(Cl)cc1)N1CCCCCC1 4.19%
CN1CCN(S(=O)(=O)c2ccc(Cl)cc2)CC1 4.29% and 1.92%
Cc1ccc(S(=O)(=O)NCCc2ccccc2)cc1 8.77%
Cc1ccc(S(=O)(=O)N2CCC(C(=O)N3CCCC(C(F)(F)F)C3)CC2)cc1C (stereo unspecified) 5.5%
CCOC(=O)C1=C(C)NC(=O)CC1c1cc2c(cc1Br)OCO2 (stereo unspecified) 14.8%
CCOC(=O)C1=C(C)N(C)C(=O)NC1c1cc2c(cc1[N+](=O)[O-])OCO2 (stereo unspecified) 11.2%
COc1ccc(CC(Cc2ccc(OC)c(OC)c2)NC=O)cc1OC 8.2%
O=C(Nc1ccccc1C(=O)Nc1ccccc1)c1ccco1 3.51%
CCOc1ccc(N2C(=O)C3C(c4ccccc4F)NN(C(=O)c4ccc(C)cc4)C3C2=O)cc1 (stereo unspecified) -3.94%
CC(=O)C1C(c2ccc([N+](=O)[O-])cc2)c2c(noc2C)CC1(C)O (stereo unspecified) -3.68%
CC(C)(C)OC(=O)n1cc(/C=N/NC(=O)c2ccco2)c2ccccc21 6.56%
O=C(O)CCCN1C(=O)/C(=C/c2ccc(-c3nc4ccccc4s3)o2)SC1=S 11.9%
O=C(O)CCCN1C(=O)/C(=C\c2ccc(-c3nc4ccccc4s3)o2)SC1=S 10.4%
COc1ccc(NC(=O)CNC(c2ccccc2)c2ccccc2)cc1Cl 5.6%
Cc1cccc(NC(=O)Cn2c(=O)oc3cc(S(=O)(=O)N4CCCC4)ccc32)n1 9.63%
CN(C)S(=O)(=O)Oc1ccc(Cl)cc1C(=O)Nc1ccc(F)cc1F 0.65%
Cc1ccc(F)cc1N=Cc1c(O)c2ccccc2oc1=O 7.61%
Cc1ccc(N=Cc2c(O)c3ccccc3oc2=O)c(C)c1 5.4%
COc1ccccc1NC(=O)C(=O)N1N=C(C(C)C)CC1(O)C(F)(F)F (stereo unspecified) -2.51%
O=C(NCc1cccc(C(F)(F)F)c1)C1CC(c2ccc(C(F)(F)F)cc2)=NO1 (stereo unspecified) 7.21%
Cc1ccc(Nc2cc(C)nc3ncnn23)c(C)c1 7.05%
Cc1ccc(C)c(N2CCN(CCCc3ccccc3)CC2)c1 -8.46%
O=C1C(Nc2ccccc2)=C/C(=N/S(=O)(=O)c2cccs2)c2ccccc21 13.2%
Cc1ccc(NC2=C/C(=N/S(=O)(=O)c3cccs3)c3ccccc3C2=O)cc1 12.6%
O=C1C(Cl)=C(NCCCO)C(=O)c2ccccc21 7.29%
Cc1ccc(NC2=C(Cl)C(=O)c3ccccc3C2=O)cc1 5.85%
CCNC1=C(Cl)C(=O)c2ccccc2C1=O 9.6%
CCN(CC)c1ccc(NC2=C(Cl)C(=O)c3ccccc3C2=O)cc1 28.6%
CCc1ccc(S(=O)(=O)/N=C2\C=C(Nc3ccc(O)cc3)C(=O)c3ccccc32)cc1 10.1%
O=C(O)c1ccc(NC2=C/C(=N/S(=O)(=O)c3ccccc3)c3ccccc3C2=O)cc1 11.5%
CC(C)CN1CCC(=O)N([C@H](COc2ccccc2)c2ccccc2)CC1 12.8%
O=C(CN1C2CCCC1CC(NC(=O)c1ccco1)C2)Nc1ccccc1 (stereo unspecified) 9.34%
CN(CC(=O)Nc1cccc(F)c1)CC(=O)N(C)c1c(N)n(Cc2ccccc2)c(=O)[nH]c1=O 7.85%
CC(C)c1ccc(NC(=O)COC(=O)c2c[nH]c(=O)[nH]c2=O)cc1 6.27%
Cc1ccc(C(=O)Nc2ncccc2O)cc1S(=O)(=O)N1CCCCC1 -2.55%
Cc1csc(=O)n1CC(=O)OCC(=O)NCc1ccc(Cl)cc1Cl 8.92%
O=C(Nc1ccc(Cl)cc1)C(c1ccccc1)N1CCOCC1 (stereo unspecified) 1.96%
COC1=C(Nc2ccccc2)C(=O)c2ccccc2C1=O 11.3%
COC1=C(Nc2ccc(C)cc2)C(=O)c2ccccc2C1=O 6.66%
Nc1nc(COc2ccc(Cl)cc2)cs1 5.42%
O=C(Nc1ccc2c(c1)OCCO2)C1CC(O)CN1C(=O)Nc1ccccc1 (stereo unspecified) 5.39%
Cc1cc(C(=O)NNC(=O)/C=C/c2ccccc2Cl)c(C)o1 6.81%
Cc1cc(C(=O)NNC(=O)/C=C/c2ccc(F)cc2)c(C)o1 0.14%
COc1cccc(-c2cc(C(=O)Nc3cccnc3)no2)c1 3.22%
Cc1c(Cl)cccc1NC(=S)NCc1cccs1 5.46%
COCC(=O)NC1CCN(S(=O)(=O)c2ccc(C(=O)O)cc2)CC1 3.4%
COc1cc2cnc(-c3ccccc3)c(C(=O)c3ccc(F)cc3)c2cc1OC 6.22%
Cc1ccc(N=Nc2c(N)nn3c(C)cc(C)nc23)cc1 7.06%
Cc1cc(C)n2nc(N)c(N=Nc3ccccc3)c2n1 13.3%
Cc1cc(C)n2nc(N)c(N=Nc3ccc(Cl)cc3)c2n1 8.06%
Nc1nn2c(-c3ccccc3)cc(=O)[nH]c2c1N=Nc1ccc(Br)cc1 4.26%
COc1ccc(C(=O)NNC(=O)CSc2ccccc2)cc1 0.63%
Cc1ccc(N(CC(=O)N2CCN(C3CCCCC3)CC2)S(=O)(=O)c2cccnc2)cc1 -4.65%
N#CC(C#N)=C1C(=O)N(CCN2CCCCC2)c2ccccc21 -11.4%
O=C(CSc1nc(NS(=O)(=O)c2ccccc2)cc(=O)[nH]1)Nc1ccc(Cl)cc1 -0.7%
NS(=O)(=O)c1ccc(NC(=S)N2CCC(Cc3ccccc3)CC2)cc1 18.2%
NS(=O)(=O)c1ccc(CCNC(=O)CN2CCC(Cc3ccccc3)CC2)cc1 6.03%
Cc1ccc(OCC(=O)NNC(=O)C2CC(=O)N(c3ccc4c(c3)OCCO4)C2)cc1 (stereo unspecified) 6.61%
O=C(CCc1nnc(CCCCc2ccccc2)o1)NCc1cc(F)ccc1F 9.91%
Cn1c(CCC(=O)OCC(=O)Nc2ccc(Oc3ccccc3)cc2)nc(=O)c2ccccc21 2.65%
CC(C)Cc1n[nH]c(=O)[nH]1 4.75%
O=C1NC(=O)/C(=C/c2cccc(O)c2)N1 5.03%
COc1cc(/C=C2\SC(=N)N(c3ccc(F)cc3)C2=O)ccc1O 20.9%
O=C1NC(=O)C(=Cc2ccccc2)N1 -1.98%
COc1ccc(C=C2NC(=O)NC2=O)cc1O 10.9%
COc1ccc(C=C2SC(=O)NC2=O)cc1OC 6.99%
CCN(CC)c1ccc(/C=C2\NC(=O)NC2=O)cc1 30.9%
CC1(C)CC(=O)C(C=NCCN2CCN(C(=O)c3ccc(F)cc3)CC2)=C(O)C1 0.28%
COc1ccccc1CN1CC(C(=O)NCc2nccn2C)CCC1=O (stereo unspecified) 10.1%
COC(=O)[C@@]12CCCN1[C@H](c1ccc(-c3ccccc3)cc1)[C@H]1C(=O)N(C)C(=O)[C@H]12 8.21%
COc1ccc(CCNC(=O)Cn2ccc3c(OC)cccc3c2=O)cc1OC 8.24%
